Holding throughout (experiment): DAPPL (digital affinity profiling via proximity ligation, sequencing); 10 mM Tris-HCl pH 7.5, 50 mM NaCl, 1 mM DTT, 4% glycerol, room temperature, 30 min; GST-TFs on glutathione beads, 16-mer random dsDNA library, 0.1% formaldehyde crosslink after washing; high values mean tight binding
Details in all cases: protein: recombinant; tags: N-terminal GST; dsDNA, one strand shown

Assay [1] concerns the target T1, FLI1 (Homo sapiens, UniProt Q01543 1-452).
T1 sequence: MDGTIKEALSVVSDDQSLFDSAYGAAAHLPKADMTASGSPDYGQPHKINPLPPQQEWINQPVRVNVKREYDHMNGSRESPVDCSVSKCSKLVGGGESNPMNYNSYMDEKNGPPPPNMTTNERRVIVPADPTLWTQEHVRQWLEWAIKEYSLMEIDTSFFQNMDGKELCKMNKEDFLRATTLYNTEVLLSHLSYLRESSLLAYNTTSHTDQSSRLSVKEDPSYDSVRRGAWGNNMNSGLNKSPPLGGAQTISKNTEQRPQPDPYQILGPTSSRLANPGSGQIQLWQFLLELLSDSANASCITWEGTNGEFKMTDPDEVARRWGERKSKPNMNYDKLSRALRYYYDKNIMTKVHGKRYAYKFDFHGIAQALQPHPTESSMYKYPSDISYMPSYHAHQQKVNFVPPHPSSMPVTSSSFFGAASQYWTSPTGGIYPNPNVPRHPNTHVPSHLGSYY
In short, it runs like this: (§1)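 Human transcription factors were made in yeast as GST fusions, captured on glutathione beads and barcoded with DNA. With a tag-only sample included, the pool was incubated with 200 nmole of a random double-stranded 16-mer DNA library in Tris/NaCl/DTT/glycerol buffer at room temperature for 30 min, then crosslinked with 0.1% formaldehyde after washing, ligated by proximity, amplified and sequenced. For binding signal, each hexamer's read frequency for a factor is divided by its frequency for the tag-only sample.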

Assay [2] has as its target T2, ERG (Homo sapiens, UniProt P11308 1-479).
T2 sequence: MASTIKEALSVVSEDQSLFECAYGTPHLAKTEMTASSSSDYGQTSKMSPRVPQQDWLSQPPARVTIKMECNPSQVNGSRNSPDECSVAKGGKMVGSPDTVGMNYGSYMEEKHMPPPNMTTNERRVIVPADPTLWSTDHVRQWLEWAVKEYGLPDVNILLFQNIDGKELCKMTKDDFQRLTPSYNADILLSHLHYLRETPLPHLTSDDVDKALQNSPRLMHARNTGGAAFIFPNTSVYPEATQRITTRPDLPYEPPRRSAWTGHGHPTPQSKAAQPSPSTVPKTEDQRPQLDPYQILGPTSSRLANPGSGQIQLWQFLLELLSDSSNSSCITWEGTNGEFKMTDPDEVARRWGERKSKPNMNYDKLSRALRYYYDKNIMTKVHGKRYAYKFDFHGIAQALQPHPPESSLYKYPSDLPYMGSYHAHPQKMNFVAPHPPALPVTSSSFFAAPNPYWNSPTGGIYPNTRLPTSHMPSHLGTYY
In short, it runs like this:
as §1

The target in assay [3] is T3, EHF (Homo sapiens, UniProt Q9NZC4 1-300).
T3 sequence: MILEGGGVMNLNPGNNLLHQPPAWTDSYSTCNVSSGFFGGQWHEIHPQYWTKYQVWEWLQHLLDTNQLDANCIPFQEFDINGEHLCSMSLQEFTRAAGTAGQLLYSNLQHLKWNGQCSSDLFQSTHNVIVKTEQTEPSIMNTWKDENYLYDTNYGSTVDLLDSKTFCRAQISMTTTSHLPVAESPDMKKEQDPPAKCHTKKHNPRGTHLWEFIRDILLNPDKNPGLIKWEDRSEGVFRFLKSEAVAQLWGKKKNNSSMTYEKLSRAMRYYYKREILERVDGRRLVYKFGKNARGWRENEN
In short, it runs like this:
as §1

For assay [4], the target named is T4, ELK3 (Homo sapiens, UniProt P41970 1-407).
T4 sequence: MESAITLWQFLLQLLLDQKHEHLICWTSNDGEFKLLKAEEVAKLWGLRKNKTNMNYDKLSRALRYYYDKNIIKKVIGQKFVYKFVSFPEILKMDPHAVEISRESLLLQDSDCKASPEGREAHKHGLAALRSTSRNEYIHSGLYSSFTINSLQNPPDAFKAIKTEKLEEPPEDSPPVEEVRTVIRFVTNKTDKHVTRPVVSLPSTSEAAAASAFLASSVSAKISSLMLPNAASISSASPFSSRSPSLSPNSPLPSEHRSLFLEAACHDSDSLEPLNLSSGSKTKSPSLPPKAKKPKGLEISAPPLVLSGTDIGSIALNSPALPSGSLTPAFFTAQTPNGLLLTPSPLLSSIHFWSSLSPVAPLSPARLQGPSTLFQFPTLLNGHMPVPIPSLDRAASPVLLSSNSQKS
The procedure, abridged:
as §1

The target of assay [5] is T5, SPIC (Homo sapiens, UniProt Q8N5J4 1-248).
T5 sequence: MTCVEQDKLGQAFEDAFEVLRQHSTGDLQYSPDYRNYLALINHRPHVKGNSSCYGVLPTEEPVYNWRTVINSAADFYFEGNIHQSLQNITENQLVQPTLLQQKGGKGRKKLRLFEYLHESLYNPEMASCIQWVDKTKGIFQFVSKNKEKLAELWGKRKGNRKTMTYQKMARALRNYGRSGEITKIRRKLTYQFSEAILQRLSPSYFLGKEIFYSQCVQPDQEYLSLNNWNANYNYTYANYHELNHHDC
The procedure, abridged:
as §1

For assay [6], the target named is ELF4 (Homo sapiens, UniProt Q99607 1-663). In short, it runs like this: as §1
Chain of ELF4 (Q99607 whole entry): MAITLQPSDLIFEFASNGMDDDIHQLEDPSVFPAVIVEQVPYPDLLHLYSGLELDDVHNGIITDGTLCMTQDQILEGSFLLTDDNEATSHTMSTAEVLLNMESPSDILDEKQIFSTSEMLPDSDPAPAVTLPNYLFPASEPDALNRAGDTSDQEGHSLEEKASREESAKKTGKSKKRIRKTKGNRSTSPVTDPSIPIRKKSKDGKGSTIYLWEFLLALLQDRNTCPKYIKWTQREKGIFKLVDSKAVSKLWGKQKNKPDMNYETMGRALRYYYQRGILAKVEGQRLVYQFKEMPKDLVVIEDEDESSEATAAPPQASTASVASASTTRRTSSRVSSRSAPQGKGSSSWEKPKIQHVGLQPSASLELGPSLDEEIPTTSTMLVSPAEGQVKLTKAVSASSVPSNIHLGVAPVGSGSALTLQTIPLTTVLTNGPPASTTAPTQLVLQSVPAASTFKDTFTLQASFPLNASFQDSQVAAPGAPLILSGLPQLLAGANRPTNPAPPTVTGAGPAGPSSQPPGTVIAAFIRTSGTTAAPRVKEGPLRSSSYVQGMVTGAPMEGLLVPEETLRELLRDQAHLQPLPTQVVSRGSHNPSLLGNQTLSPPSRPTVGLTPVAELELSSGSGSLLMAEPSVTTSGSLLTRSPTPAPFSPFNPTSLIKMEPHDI
In assay [7] the target is T6, ELK4 (Homo sapiens, UniProt P28324-2 1-405).
T6 sequence: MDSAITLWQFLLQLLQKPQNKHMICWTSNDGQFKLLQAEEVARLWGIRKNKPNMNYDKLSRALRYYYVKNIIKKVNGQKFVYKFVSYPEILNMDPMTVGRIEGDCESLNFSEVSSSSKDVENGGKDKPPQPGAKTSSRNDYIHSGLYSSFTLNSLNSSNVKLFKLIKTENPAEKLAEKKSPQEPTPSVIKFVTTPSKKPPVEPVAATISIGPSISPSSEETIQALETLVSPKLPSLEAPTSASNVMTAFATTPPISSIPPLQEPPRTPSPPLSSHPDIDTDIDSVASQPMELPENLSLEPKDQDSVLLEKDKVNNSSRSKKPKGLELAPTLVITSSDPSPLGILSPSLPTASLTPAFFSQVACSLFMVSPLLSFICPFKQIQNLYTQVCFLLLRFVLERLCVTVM
In short, it runs like this:
as §1

In assay [8] the target is T7, ELF3 (Homo sapiens, UniProt P78545 1-371).
T7 sequence: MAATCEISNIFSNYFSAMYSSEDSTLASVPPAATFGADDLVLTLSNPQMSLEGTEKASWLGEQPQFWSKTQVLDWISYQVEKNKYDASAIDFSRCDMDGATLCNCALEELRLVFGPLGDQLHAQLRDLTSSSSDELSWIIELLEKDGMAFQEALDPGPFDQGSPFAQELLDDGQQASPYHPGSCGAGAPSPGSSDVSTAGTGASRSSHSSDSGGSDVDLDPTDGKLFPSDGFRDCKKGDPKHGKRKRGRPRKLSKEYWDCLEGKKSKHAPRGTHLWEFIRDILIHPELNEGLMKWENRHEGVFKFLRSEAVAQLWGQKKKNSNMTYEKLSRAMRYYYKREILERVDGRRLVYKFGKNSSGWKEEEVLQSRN
The procedure, abridged: as §1

Assay [9] has as its target ETV1 (Homo sapiens, UniProt P50549 1-477). In short, it runs like this:
as §1

Assay [10] has as its target T8, ERF (Homo sapiens, UniProt P50548 1-548).
T8 sequence: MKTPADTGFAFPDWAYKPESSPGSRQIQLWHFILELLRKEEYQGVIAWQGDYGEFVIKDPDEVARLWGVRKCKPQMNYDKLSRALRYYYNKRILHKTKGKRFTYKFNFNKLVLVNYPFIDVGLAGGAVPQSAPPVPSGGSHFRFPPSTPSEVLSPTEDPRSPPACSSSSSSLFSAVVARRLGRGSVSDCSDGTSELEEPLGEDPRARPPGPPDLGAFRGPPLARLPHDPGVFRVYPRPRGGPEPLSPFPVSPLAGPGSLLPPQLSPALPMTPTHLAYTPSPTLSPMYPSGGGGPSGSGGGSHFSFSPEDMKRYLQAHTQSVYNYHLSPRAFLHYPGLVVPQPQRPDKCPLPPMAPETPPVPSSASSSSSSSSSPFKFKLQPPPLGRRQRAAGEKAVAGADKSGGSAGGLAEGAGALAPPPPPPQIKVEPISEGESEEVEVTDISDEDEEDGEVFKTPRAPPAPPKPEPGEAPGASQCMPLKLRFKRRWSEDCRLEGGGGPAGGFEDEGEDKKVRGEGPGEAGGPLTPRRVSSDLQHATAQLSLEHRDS
In short, it runs like this: as §1

The target in assay [11] is T9, ETV7 (Homo sapiens, UniProt Q9Y603 1-341).
T9 sequence: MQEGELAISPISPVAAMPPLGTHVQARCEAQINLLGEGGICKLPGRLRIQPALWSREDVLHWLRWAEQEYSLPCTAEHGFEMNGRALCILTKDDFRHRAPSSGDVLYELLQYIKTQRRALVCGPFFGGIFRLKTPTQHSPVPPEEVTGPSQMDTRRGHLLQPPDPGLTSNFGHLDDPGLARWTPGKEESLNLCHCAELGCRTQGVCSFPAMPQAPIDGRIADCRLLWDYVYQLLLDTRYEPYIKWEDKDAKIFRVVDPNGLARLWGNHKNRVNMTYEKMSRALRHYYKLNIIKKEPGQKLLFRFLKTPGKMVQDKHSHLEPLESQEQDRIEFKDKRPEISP
In short, it runs like this:
as §1

Assay [12] has as its target ETV6 (Homo sapiens, UniProt P41212 1-452). In short, it runs like this:
as §1

For one sequence, binding signal results are on record in article PMC7862700, “An all-to-all approach to the identification of sequence-specific readers for epigenetic DNA modifications on cytosine”.

Chain of ETV1 (P50549 whole entry): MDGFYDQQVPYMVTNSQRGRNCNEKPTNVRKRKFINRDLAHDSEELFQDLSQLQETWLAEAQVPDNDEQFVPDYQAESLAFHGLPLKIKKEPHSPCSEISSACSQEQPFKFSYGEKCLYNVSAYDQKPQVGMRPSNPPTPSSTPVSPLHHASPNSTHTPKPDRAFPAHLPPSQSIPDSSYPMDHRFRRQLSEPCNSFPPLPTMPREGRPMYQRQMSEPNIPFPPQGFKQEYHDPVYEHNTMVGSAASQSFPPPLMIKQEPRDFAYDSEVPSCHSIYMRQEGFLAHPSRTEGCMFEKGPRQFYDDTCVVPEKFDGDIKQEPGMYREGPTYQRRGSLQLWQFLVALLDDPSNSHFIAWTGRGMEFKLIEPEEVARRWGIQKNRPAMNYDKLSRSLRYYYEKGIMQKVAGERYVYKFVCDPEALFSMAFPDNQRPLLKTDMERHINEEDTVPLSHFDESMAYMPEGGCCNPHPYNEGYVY
Chain of ETV6 (P41212 whole entry): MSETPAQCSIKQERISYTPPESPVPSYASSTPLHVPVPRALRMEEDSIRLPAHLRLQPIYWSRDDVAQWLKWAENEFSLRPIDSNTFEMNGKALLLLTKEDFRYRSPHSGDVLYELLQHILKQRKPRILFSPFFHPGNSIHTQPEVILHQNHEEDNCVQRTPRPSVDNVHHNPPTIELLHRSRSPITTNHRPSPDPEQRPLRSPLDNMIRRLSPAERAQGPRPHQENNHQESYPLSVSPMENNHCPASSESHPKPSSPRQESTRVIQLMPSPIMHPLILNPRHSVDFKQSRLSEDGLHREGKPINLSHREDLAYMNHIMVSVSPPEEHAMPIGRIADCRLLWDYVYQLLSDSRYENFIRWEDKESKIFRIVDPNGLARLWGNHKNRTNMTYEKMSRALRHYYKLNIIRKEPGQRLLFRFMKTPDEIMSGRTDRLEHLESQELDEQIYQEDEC

In the case of GTCACG, the binding signal in [1] is 1.09 fold enrichment (6-mer frequency, TF over GST control); in assay [2], 1.06 fold enrichment (6-mer frequency, TF over GST control); in assay [3] it was 1.07 fold enrichment (6-mer frequency, TF over GST control); in assay [4], 1.02 fold enrichment (6-mer frequency, TF over GST control); in assay [5], 1.04 fold enrichment (6-mer frequency, TF over GST control); in assay [6], 1.07 fold enrichment (6-mer frequency, TF over GST control). Moreover, the binding signal is 1.08 fold enrichment (6-mer frequency, TF over GST control) in [7]; 1.02 fold enrichment (6-mer frequency, TF over GST control) in [8]; 1.1 fold enrichment (6-mer frequency, TF over GST control) in [9]; 1.08 fold enrichment (6-mer frequency, TF over GST control) in assay [10]; 1.04 fold enrichment (6-mer frequency, TF over GST control) in assay [11]; 1.04 fold enrichment (6-mer frequency, TF over GST control) in [12].
